# The campaign covered roughly 48,000 compounds. About 13,000 (27%) showed an effect of 50% or more. The list shows a part of the results.
# System: Wolbachia pipientis
# Experiment: Anti-Wolbachia Cell-Based Screen
# Type: functional
# Design: scale not given: in the data most compounds retested in dose-response had high values
# Conditions: 5 µM
row,SMILES,Percent Effect [%]
1,CO[C@@H]1CN(c2ccccc2)S(=O)(=O)[C@@]12CCN(S(C)(=O)=O)C2,80.67
2,CCn1nc(CC(C)C)cc1C(=O)N1CCCOC(CN2CCCC2)C1 (centres undefined),12.35
3,Cc1cc(F)ccc1S(=O)(=O)NCc1[nH]ncc1Br,19.22
4,Cc1cc(=O)n(CC(=O)NCCC(C)C)c(-c2cccc(Cl)c2)n1,-16.01
5,O=C(CC1CCc2ccccc21)NC1(C(=O)O)CCCC1 (centres undefined),9.016
6,CCCS(=O)(=O)c1ncc(CN2CCC(C)CC2)n1CC1CCCO1 (centres undefined),-5.004
7,CC(C)c1nnc(NCc2cc3n(n2)CCNC3)s1,7.297
8,CCCC(=O)N(C)C(c1cccc(F)c1)c1ccccn1 (centres undefined),104.7
9,CC(C(=O)NCc1cccc(N2CCCC2=O)c1)S(C)(=O)=O (centres undefined),-9.157
10,Cc1ccnc(CC(C)N(C)c2cc(C3CCNCC3)nc(C)n2)c1 (centres undefined),6.994
11,CN(CC(=O)NCCC#N)C(c1ccccc1)c1ccc(F)cc1 (centres undefined),2.68
12,COc1ccc(CNC(=O)C2(C#N)CCCC2)cc1,-22.34
13,Cn1nc(C(=O)N2CCSCC2)cc1NC(=O)c1ccccc1,96.7
14,CN1C(=O)CC2(CCN(S(=O)(=O)c3cccs3)CC2)c2ccccc21,10.11
15,CCOC1CCCN(C(=O)c2[nH]nc(C)c2Br)C1 (centres undefined),6.367
16,CCOc1cc(C)nc(N2CCN(C(=O)CC)CC2)n1,-2.122
17,O=C(CCn1cccc1)NCc1ccc(CN2CCCCCC2)o1,106.7
18,CC(Cn1cccn1)NC(=O)NCc1ccccn1 (centres undefined),-2.779
19,Cc1c(CN2CC[C@@H](N3CCC(O)CC3)[C@H](O)C2)[nH]c2ccc(Cl)cc12,105.3
20,Cn1ccnc1-c1ccc(NCC2COc3ccccc3O2)nn1 (centres undefined),-1.636
21,CN(C)C(C(=O)NCC(F)(F)F)c1cccc(F)c1 (centres undefined),-4.686
22,COc1ccc(CN(C(=O)C2CCCOC2)c2ccncc2)cc1 (centres undefined),-5.222
23,Cc1ccn(-c2cncc(C(N)=O)c2)n1,-45.7
24,COCCN1C[C@H]2[C@@H](C1)N(Cc1ccc(C)o1)CC[C@H]2OC,6.788
25,COc1ccc(-c2nc(CN3CCCS3(=O)=O)co2)cc1,-14.94

row,SMILES,Percent Effect [%]
1,Cc1noc(Cl)c1CC(=O)NCC(C)(O)c1ccc(F)cc1F (centres undefined),5.104
2,CC(C)OCCOCc1cccc(NC(=O)NCC(=O)N(C)C)c1,-22.62
3,CCn1nc(C)c(-c2cncn2CCN(C)C2CCCC2)c1C.Cl,94.51
4,O=C(CC1CSc2nccc(=O)n21)NCc1ccco1 (centres undefined),9.661
5,N[C@H]1CN(C(=O)c2ccc(Cl)cc2F)C[C@@H]1C1CC1,-16.98
6,CN(C)C(=O)CN1CCC2(C1)CN(CC1CCOC1)C2.O=C(O)C(F)(F)F.O=C(O)C(F)(F)F (centres undefined),-5.986
7,CCOc1ccc(CNC(=O)N2CCCC(CO)C2)cc1F (centres undefined),1.945
8,CNC(=O)[C@H]1C[C@@H]2CN(Cc3ccccc3)C[C@H]1O2.O=C(O)C(F)(F)F,106.1
9,CCC1c2ccsc2CCN1C(=O)NCc1ccccn1 (centres undefined),11.42
10,O=C(NCCNc1ccc(C(F)(F)F)cn1)c1ccc(Br)cc1,145.4
11,CN1CCC2(CC1)CN(C(=O)c1cccc3cccnc13)CCN2C,-18.03
12,O=C(C1CCC1)N1CC[C@H](O)[C@@H]1Cc1cccnc1.O=C(O)C(F)(F)F,95.67
13,CN(C)c1ccc(CCCNC(=O)NCC(O)c2cccs2)cc1 (centres undefined),15.76
14,Cn1cccc1CNC(=O)CCCc1nnc2ccccn12,14.24
15,Cc1noc(CCNC(=O)c2ccc(N(C)C)c(F)c2)n1,-15.61
16,O=C(OC1CCC1)c1ncccc1C(F)(F)F,-15.91
17,COCC1c2c(cnn2C)CCN1C(=O)c1cccn1C.O=C(O)C(F)(F)F (centres undefined),106
18,Cn1cc(C2CC(=O)NC23CCN(Cc2nccs2)CC3)cn1 (centres undefined),86.17
19,Cc1nc(Nc2ncccn2)cc(C2CCCN2Cc2ncc[nH]2)n1 (centres undefined),97.78
20,Cc1cc(C(=O)O)ccc1NS(=O)(=O)c1c(C)nn(C(C)C)c1C,-9.87
21,COC1CCN(C(=O)NCC(N)=O)CC(=O)N(C)c2ccccc21 (centres undefined),98.17
22,CN1CCCCC1Cc1nc2c(cc1C(N)=O)CCC2 (centres undefined),-3.187
23,CN(Cc1cn2c(n1)CN(C(=O)c1ccc[nH]1)CC2)Cc1ccco1.O=C(O)C(F)(F)F,-0.5876
24,O=C1CC(N(C(=O)c2csc(-c3ccccc3)n2)C2CC2)C(=O)N1 (centres undefined),-6.994

# Reference: ChEMBL document CHEMBL3988442, “University of Dundee, Small-Polar-MMV Screening Library” (2021)
